# Measured values from the supplement of paper PMC4022240.
# ± gives the standard deviation.
# T1: HaloTag-ATRX ADD domain (163-292)
# T1 chain: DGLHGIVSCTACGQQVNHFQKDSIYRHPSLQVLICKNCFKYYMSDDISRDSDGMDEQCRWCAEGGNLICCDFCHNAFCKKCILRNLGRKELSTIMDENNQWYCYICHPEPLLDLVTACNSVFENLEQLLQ
# B1: Unmod H1 variant K T A K P K K A A P K K K (peptide)
# chain: KTAKPKKAAPKKK
# B2: Unmod H1 variant K P K A A K A R V T K P K (peptide)
# chain: KPKAAKARVTKPK
# B3: Unmod H1 variant T K P K T A K P K K A A P (peptide)
# chain: TKPKTAKPKKAAP
# B4: Unmod H1 variant A V A A S K E R S G V S L (peptide)
# chain: AVAASKERSGVSL
# B5: Unmod H1 variant A K K P A G A A K K P K K (peptide)
# chain: AKKPAGAAKKPKK
# Molecular target: T1, HaloTag-ATRX ADD domain (163-292)
# Experiment: peptide microarray binding signal (635 nm), min-max normalized on array (fraction of array maximum); higher = stronger binding
# Details: peptide region: Unmod H1 variant; binder concentration: 50 nM
# Procedure, shortened: (§1)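 Binding signal is the mean intensity of triplicate spots, min-max scaled within each library. Histone 13-mer peptide–cellulose conjugates were spotted in triplicate on nitrocellulose with a Cy3 tracer and blocked overnight at 4°C. Probing lasted 1 h at 4°C, either with biotin-labelled HaloTag reader fusions (10 nM to 1 μM) and streptavidin-Alexa Fluor 647 or with rabbit histone antibodies (1:10,000 to 1:2,000) and anti-rabbit Alexa 647. An Axon GenePix 4000B read signal at 635 nm and misprints at 532 nm.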
row,Binder,peptide microarray binding signal
1,B1,0.01737 ± 0.0001
2,B2,0.0178 ± 0.00067
3,B3,0.0172 ± 0.00023
4,B4,0.0286 ± 0.0016
5,B5,0.00931 ± 0.00023

# Same assay, conditions: peptide region: Unmod H1 variant; binder concentration: 500 nM
row,Binder,peptide microarray binding signal
1,B1,0.00729 ± 0.00021
2,B2,0.0125 ± 0.0019
3,B3,0.0103 ± 0.00048
4,B4,0.0273 ± 0.0012
5,B5,0.00786 ± 0.00022

# Molecular target: HaloTag-ING2 PHD (mouse Ing2 200-280)
# Experiment: as above
# Details: peptide region: Unmod H1 variant; binder concentration: 10 nM
# Procedure, shortened: as §1
row,Binder,peptide microarray binding signal
1,B1,0.00203 ± 5.4e-05
2,B2,0.00173 ± 3.7e-05
3,B3,0.00173 ± 2.1e-05
4,B4,0.011 ± 0.00034
5,B5,0.003103 ± 3e-05

# Same assay, conditions: peptide region: Unmod H1 variant; binder concentration: 100 nM
row,Binder,peptide microarray binding signal
1,B1,0.00532 ± 0.00022
2,B2,0.00439 ± 0.00016
3,B3,0.00567 ± 0.00041
4,B4,0.0228 ± 0.00053
5,B5,0.00765 ± 0.00058

# Molecular target: anti-H3K4me3 antibody ab8580
# Experiment: as above
# Details: peptide region: Unmod H1 variant; binder concentration: 1:2,000 dilution
# Procedure, shortened: as §1
row,Binder,peptide microarray binding signal
1,B1,0.000755 ± 3e-05
2,B2,0.00051 ± 1.5e-05
3,B3,0.00108 ± 6.8e-05
4,B4,0.00236 ± 0.00025
5,B5,0.0006041 ± 5.8e-06

# Same assay, conditions: peptide region: Unmod H1 variant; binder concentration: 1:10,000 dilution
row,Binder,peptide microarray binding signal
1,B1,0.000913 ± 1.6e-05
2,B2,0.00097 ± 4e-05
3,B3,0.00097 ± 9.9e-06
4,B4,0.00479 ± 0.00028
5,B5,0.00217 ± 0.0002

# Molecular target: anti-H3K9me3 antibody ab8898
# Experiment: as above
# Details: peptide region: Unmod H1 variant; binder concentration: 1:2,000 dilution
# Procedure, shortened: as §1
row,Binder,peptide microarray binding signal
1,B1,0.000121 ± 1.3e-06
2,B2,0.000166 ± 1.8e-06
3,B3,0.000227 ± 4.1e-06
4,B4,0.00335 ± 9.4e-05
5,B5,0.000423 ± 8.2e-06

# Same assay, conditions: peptide region: Unmod H1 variant; binder concentration: 1:10,000 dilution
row,Binder,peptide microarray binding signal
1,B1,0.000577 ± 6.2e-06
2,B2,0.000404 ± 4.4e-06
3,B3,0.000577 ± 6.2e-06
4,B4,0.002825 ± 2.4e-05
5,B5,0.00104 ± 1.1e-05
